Measurements taken from PubChem BioAssay (Tox21).
Values joined by “and” are separate entries in the source; they are usually repeats but may differ in a detail not shown here. Equal values may be shown once. Records with an inconclusive call do not appear. A call without a number means that no potency is given here. Where a structure was tested more than once in an assay, its records may differ in their call. Active and inactive are the calls of the source. Unless noted, calls follow the shape of the full dose curve.

Key:
[1] = Nuclear factor erythroid 2-related factor 2/antioxidant responsive element (Nrf2/ARE) small molecule agonists: qHTS cell viability counter screen in human keratinocytes (AID 1919968; active = well fitted curve in the direction sought with a large enough effect in the repeat runs; an effect the other way counts as inactive or inconclusive; also: nearly all actives have a fitted effect of over 55% in size; also: potency is read from the fitted curve at half-maximal effect)
How it was run: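 Cells of the KeratinoSens line were plated at 1,500 per well and left for 5 h before compound transfer from DMSO stocks. After a 23 h incubation (37 C, 5% CO2), CellTiter-Fluor was added. Signal was taken as fluorescence intensity 1 h later.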

[2] = Nuclear factor erythroid 2-related factor 2/antioxidant responsive element (Nrf2/ARE) small molecule agonists: luciferase reporter gene qHTS assay in human keratinocytes (AID 1919969); also: nearly all actives have a fitted effect of over 35% in size; also: potency is read from the fitted curve at half-maximal effect
[3] = target: Gonadotropin-releasing hormone receptor (Homo sapiens) (UniProt P30968); assay: Human gonadotropin-releasing hormone receptor (GnRHR) small molecule agonists, calcium flux assay in GnRHR-HEK293 cells (AID 1920063); also: nearly all actives have a fitted effect of over 35% in size
Chain of Gonadotropin-releasing hormone receptor (Homo sapiens) (P30968 whole entry, looked up): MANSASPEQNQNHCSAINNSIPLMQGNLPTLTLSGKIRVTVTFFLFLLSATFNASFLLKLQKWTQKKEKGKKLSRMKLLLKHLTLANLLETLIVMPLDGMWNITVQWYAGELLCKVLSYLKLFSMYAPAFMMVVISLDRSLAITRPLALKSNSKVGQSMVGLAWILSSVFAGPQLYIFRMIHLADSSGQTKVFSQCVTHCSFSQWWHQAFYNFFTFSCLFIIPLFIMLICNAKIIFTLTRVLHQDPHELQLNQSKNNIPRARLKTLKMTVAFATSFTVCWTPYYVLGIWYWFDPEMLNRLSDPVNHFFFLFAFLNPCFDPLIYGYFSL
How it was run: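 Compounds dissolved in DMSO are pin-transferred onto dye-loaded GnRHR-HEK293 cells, which were seeded 18 h before at 37 C/5% CO2. Calcium signal is read as fluorescence intensity at 1 s intervals for 3 min.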

[4] = target: KiSS-1 receptor (Homo sapiens) (UniProt Q969F8); assay: Human kisspeptin (KISS1R) small molecule agonists, calcium flux assay in KISS1R-HEK293 cells (AID 1920064; active = well fitted curve in the direction sought with a large enough effect in the repeat runs; an effect the other way counts as inactive or inconclusive)
Chain of KiSS-1 receptor (Homo sapiens) (Q969F8 whole entry, looked up): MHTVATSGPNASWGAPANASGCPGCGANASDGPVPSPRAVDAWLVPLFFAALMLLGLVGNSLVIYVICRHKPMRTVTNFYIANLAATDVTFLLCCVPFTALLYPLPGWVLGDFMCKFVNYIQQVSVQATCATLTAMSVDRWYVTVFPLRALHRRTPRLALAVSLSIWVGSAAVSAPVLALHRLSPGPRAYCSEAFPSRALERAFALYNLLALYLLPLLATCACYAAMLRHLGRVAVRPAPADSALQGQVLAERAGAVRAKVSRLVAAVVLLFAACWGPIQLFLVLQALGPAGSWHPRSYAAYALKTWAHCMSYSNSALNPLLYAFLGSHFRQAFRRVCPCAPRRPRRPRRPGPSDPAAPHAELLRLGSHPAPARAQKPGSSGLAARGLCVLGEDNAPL
How it was run: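 Cell line: HEK293, stable human KISS1R. Dye loading 1 h at 37 C after 18 h culture. Read: kinetic fluorescence, 480/540 nm, 3 min at 1 s intervals.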

[5] = G protein-coupled receptor (GPCR) small molecule agonists, calcium flux assay: HEK293 wild type cell line counter screen (AID 1920065)
How it was run: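 Tox21 10K compounds, 15 concentrations each in triplicate, pin-transferred in DMSO onto dye-loaded cells; kinetic read at 480/540 nm for 3 min, 1 s intervals.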

[6] = p53 small molecule agonists, cell-based qHTS assay with human liver microsomes (AID 1963577);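 also: p53 response element beta-lactamase reporter cells with liver microsomes plus NADPH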
How it was run: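 p53RE-bla cells; 5 h settle, 37 C/5% CO2; cpd + HLM 0.5 mg/mL + NADPH 0.5 mg/mL (final); 16 h 37 C; LiveBLAzer 2 h RT dark; fluorescence readout.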

[7] = p53 small molecule agonists, cell-based qHTS assay with rat liver microsomes (AID 1963578)
How it was run: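 Rat liver microsome activation: microsomes 0.5 mg/mL, NADPH 0.5 mg/mL final; p53RE-bla cells, 16 h 37 C; LiveBLAzer readout, 2 h RT dark.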

[8] = p53 small molecule agonists, cell-based qHTS assay with human liver microsomes: qHTS cell viability counter screen (AID 1963579); also: nearly all actives have a fitted effect of over 45% in size; also: potency is read from the fitted curve at half-maximal effect
How it was run: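 Luminescent CellTiter-Glo read-out, 30 min at room temperature, gauged cytotoxicity in p53RE-bla cells exposed 16 h at 37 C to DMSO-dissolved compounds with metabolic activation by human liver microsomes and NADPH, each 0.5 mg/mL final.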

[9] = p53 small molecule agonists, cell-based qHTS assay with rat liver microsomes: qHTS cell viability counter screen (AID 1963580); also: nearly all actives have a fitted effect of over 45% in size; also: potency is read from the fitted curve at half-maximal effect
How it was run: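 Cytotoxicity counter screen: intracellular ATP measured by CellTiter-Glo luminescence in the same wells as the beta-lactamase reporter read, on HCT-116 p53RE-bla cells exposed 16 h at 37 C to compounds with rat liver microsomes and NADPH, each 0.5 mg/mL final.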

[10] = p53 small molecule agonists, cell-based qHTS assay: qHTS cell viability counter screen (AID 1963581); also: nearly all actives have a fitted effect of over 45% in size; also: potency is read from the fitted curve at half-maximal effect
How it was run: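 ATP content measured by luminescence in HCT-116 p53RE-bla cells treated 16 h at 37 C, same wells as the reporter screen.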

[11] = p53 small molecule agonists, cell-based qHTS assay (AID 1963582; active = well fitted activation curve with a large enough effect in the signal ratio in the repeat runs, not every such curve was filed as active; the % refers to the signal ratio)
How it was run: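 16 h compound exposure (37 C) of p53 response element–bla cells, preceded by 5 h recovery at 37 C/5% CO2; read-out via LiveBLAzer B/G FRET substrate, 2 h RT, fluorescence intensity.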

[12] = cAMP Responsive Elements (CRE) small molecule agonists, cell-based qHTS assay (AID 1963590)
How it was run: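 HEK 293T cells stably bearing CRE-bla were plated at 2,000 cells per well and rested 18 h. Compounds, positive controls or DMSO were added for 3 h at 37 C. LiveBLAzer B/G substrate was then loaded for 2 h at room temperature.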

[13] = cAMP Responsive Elements (CRE) small molecule antagonists, cell-based qHTS assay (AID 1963591; active = well fitted inhibition curve with a large enough effect in the signal ratio in the repeat runs, not every such curve was filed as active; the % refers to the signal ratio; also: potency is read from the fitted curve at half-maximal effect)
How it was run: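 First, CRE-bla HEK293T cells settled 18 h at 37 C. Next, compound and 0.25 uM final NKH477 were applied for 3 h. Last, LiveBLAzer B/G substrate was loaded for 2 h at room temperature.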

[14] = target: Beta-2 adrenergic receptor (Homo sapiens) (UniProt P07550); assay: Adrenergic beta2 receptor (ADRB2) small molecule antagonists, cell-based qHTS assay (AID 1963592); also: nearly all actives have a fitted effect of over 50% in size; also: potency is read from the fitted curve at half-maximal effect
Chain of Beta-2 adrenergic receptor (Homo sapiens) (P07550 whole entry, looked up): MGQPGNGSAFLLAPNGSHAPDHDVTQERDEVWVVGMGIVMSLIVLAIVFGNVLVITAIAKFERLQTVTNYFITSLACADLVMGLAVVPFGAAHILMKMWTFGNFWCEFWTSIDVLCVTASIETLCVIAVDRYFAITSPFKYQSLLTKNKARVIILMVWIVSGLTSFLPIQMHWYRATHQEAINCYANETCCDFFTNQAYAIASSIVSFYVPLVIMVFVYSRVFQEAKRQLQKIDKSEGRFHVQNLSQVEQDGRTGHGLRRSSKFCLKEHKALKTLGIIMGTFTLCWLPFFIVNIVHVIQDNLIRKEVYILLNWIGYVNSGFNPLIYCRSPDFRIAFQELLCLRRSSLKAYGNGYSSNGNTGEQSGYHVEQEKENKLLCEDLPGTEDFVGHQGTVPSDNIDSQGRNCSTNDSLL
How it was run: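 Assay format: CHO-ADRB2 cells, 18-20hr seeding at 37C/5% CO2, then compound plus 1nM isoproterenol agonist mix for 0.5hr RT. Homogeneous time-resolved fluorescence cAMP detection after 1hr, expressed as 665/615 nm ratio.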

[15] = target: Beta-2 adrenergic receptor (Homo sapiens) (UniProt P07550); assay: Adrenergic beta2 receptor (ADRB2) small molecule agonists, cell-based qHTS assay (AID 1963593);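 also: CHO cells stably overexpressing human ADRB2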
How it was run: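 CHO cells stably over-expressing ADRB2 were plated overnight at 37C, then dosed with compounds plus a stimulation mix containing 100uM IBMX and 25uM Ro-20-1724 for 0.5hr at room temperature. cAMP was measured by HTRF competition, 1hr.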

[16] = target: D(2) dopamine receptor (Homo sapiens) (UniProt P14416); assay: Dopamine D2 receptor (DRD2) small molecule agonists, cell-based qHTS assay (AID 1963594); also: nearly all actives have a fitted effect of over 35% in size
Chain of D(2) dopamine receptor (Homo sapiens) (P14416 whole entry, looked up): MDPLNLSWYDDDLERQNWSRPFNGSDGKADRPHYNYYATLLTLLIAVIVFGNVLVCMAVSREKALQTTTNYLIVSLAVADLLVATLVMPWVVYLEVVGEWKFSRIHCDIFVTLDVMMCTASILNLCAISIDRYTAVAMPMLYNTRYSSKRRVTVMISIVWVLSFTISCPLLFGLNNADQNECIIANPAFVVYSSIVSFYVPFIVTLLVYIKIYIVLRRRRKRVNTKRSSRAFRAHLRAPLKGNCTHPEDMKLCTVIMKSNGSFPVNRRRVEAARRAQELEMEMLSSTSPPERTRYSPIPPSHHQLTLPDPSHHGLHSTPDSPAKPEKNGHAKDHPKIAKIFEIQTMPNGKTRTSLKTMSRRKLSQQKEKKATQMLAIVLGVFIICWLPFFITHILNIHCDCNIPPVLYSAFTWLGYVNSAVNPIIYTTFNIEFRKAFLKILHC
How it was run: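 HEK293 cells stably expressing human DRD2, pre-treated with PDE inhibitor Ro20-1724 (0.1 mM final) and compound 10 min at room temperature, then stimulated with NKH477 (200nM […]) for 30 min. cAMP read by HTRF (665/620 nm).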

[17] = target: D(2) dopamine receptor (Homo sapiens) (UniProt P14416); assay: Dopamine D2 receptor (DRD2) small molecule antagonists, cell-based qHTS assay (AID 1963595; active = well fitted inhibition curve with a large enough effect in the signal ratio in the repeat runs, with a control signal flat; the % refers to the signal ratio)
How it was run: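 In this cell-based antagonist screen, compounds act for 10 min at room temperature before a 30 min challenge with 12 nM quinpirole and 200 nM NKH477. cAMP is quantified by HTRF competition in DRD2-HEK293 cells containing 0.1 mM Ro20-1724.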

[18] = target: Muscarinic acetylcholine receptor M1 (Homo sapiens) (UniProt P11229); assay: Cholinergic receptor muscarinic 1 (CHRM1) small molecule agonists, cell-based qHTS assay (AID 1963589); also: nearly all actives have a fitted effect of over 35% in size
Chain of Muscarinic acetylcholine receptor M1 (Homo sapiens) (P11229 whole entry, looked up): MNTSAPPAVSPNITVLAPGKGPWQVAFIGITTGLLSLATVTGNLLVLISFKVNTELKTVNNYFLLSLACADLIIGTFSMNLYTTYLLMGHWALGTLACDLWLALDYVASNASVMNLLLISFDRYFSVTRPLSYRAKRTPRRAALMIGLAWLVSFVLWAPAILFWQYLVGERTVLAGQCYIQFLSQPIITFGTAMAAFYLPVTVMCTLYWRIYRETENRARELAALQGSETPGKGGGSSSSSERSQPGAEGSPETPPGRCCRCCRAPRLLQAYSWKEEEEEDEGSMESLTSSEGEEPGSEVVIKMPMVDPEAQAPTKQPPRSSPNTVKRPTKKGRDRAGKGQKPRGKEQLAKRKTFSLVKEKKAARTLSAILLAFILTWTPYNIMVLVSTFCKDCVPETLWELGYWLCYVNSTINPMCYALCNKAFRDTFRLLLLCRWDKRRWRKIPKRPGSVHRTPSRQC
How it was run: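 Homogeneous fluorescence calcium flux, agonist mode. Human M1-expressing CHO cells; compound dosed at 15 concentrations, three independent runs; signal sampled every 1 sec.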

[19] = target: 5-hydroxytryptamine receptor 2A (Homo sapiens) (UniProt P28223); assay: 5-hydroxytryptamine receptor 2A (HTR2A) small molecule agonists, cell-based qHTS assay (AID 1963587); also: nearly all actives have a fitted effect of over 30% in size; also: potency is read from the fitted curve at half-maximal effect
Chain of 5-hydroxytryptamine receptor 2A (Homo sapiens) (P28223 whole entry, looked up): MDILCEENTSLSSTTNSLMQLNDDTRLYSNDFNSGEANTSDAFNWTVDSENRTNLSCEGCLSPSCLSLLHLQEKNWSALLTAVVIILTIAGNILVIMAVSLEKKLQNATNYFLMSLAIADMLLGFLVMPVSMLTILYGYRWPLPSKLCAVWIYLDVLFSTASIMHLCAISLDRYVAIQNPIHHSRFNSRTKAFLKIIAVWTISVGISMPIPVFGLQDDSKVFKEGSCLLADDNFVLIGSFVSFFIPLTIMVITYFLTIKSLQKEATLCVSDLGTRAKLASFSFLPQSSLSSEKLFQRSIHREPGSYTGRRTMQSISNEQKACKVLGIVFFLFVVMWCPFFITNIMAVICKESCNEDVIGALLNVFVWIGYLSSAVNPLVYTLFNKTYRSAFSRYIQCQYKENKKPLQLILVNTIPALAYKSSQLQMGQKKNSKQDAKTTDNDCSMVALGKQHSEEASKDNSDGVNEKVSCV
How it was run: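 CHO cells stably expressing human HTR2A, plated 18 h, loaded with calcium dye 1 h at 37 C. Agonist mode: compounds added and intracellular calcium fluorescence recorded kinetically for 2 min at 1 sec intervals.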

[20] = target: Muscarinic acetylcholine receptor M1 (Homo sapiens) (UniProt P11229); assay: Cholinergic receptor muscarinic 1 (CHRM1) small molecule antagonists, cell-based qHTS assay (AID 1963588); also: nearly all actives have a fitted effect of over 40% in size
How it was run: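 Compounds were tested at 15 concentrations in three independent runs. Dye-loaded CHRM1-CHO cells were exposed 5 min at room temperature before stimulation by acetylcholine added at 50nM. Intracellular calcium was read kinetically on FDSS for 3 min.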

Row | SMILES | Potency [1] | Potency [2] | Potency [3] | Potency [4] | Potency [5] | Potency [6] | Potency [7] | Potency [8] | Potency [9] | Potency [10] | Potency [11] | Potency [12] | Potency [13] | Potency [14] | Potency [15] | Potency [16] | Potency [17] | Potency [18] | Potency [19] | Potency [20]
1 | CCOC(=O)C(C)(C)Oc1ccc(Cl)cc1 | inactive | inactive | inactive | inactive | inactive | inactive | inactive | inactive | inactive | inactive | inactive | inactive | inactive | inactive | inactive | inactive | inactive |  |  | 
2 | CC(C)=CCC/C(C)=C/CO | inactive | inactive | inactive | inactive | inactive | inactive | inactive | inactive | inactive | inactive | inactive | inactive | inactive | inactive |  | inactive | inactive |  |  | 
3 | CN(C)C=O | inactive | inactive | inactive | inactive | inactive | inactive | inactive | inactive | inactive | inactive | inactive | inactive |  | inactive | inactive |  | inactive |  |  | 
4 | COC(=O)c1ccc(O)cc1 | inactive | inactive | inactive | inactive | inactive | inactive | inactive | inactive | inactive | inactive | inactive | inactive | inactive | inactive | inactive | inactive | inactive |  |  | 
5 | NC(=NCCCCCCN=C(N)/N=C(\N)Nc1ccc(Cl)cc1)/N=C(\N)Nc1ccc(Cl)cc1 | 24.2 µM (active) [middle of 5 runs] | inactive | inactive | inactive | inactive | inactive | inactive | 40.4 µM (active) and 28.7 µM (active) and inactive | 32.1 µM (active) and 41.5 µM (active) and inactive | 45.3 µM (active) and inactive | inactive | inactive | inactive |  |  | inactive |  | inactive |  | 
6 | Cc1ncc([N+](=O)[O-])n1CCO | inactive | inactive | inactive | inactive | inactive | inactive | inactive | inactive | inactive | inactive | inactive | inactive | inactive | inactive | inactive | inactive | inactive |  |  | 
7 | NC(=O)NO | inactive | inactive | inactive | inactive | inactive | inactive | inactive | inactive | inactive | inactive | inactive | inactive | inactive | inactive | inactive | inactive | inactive |  |  | 
8 | Cc1[nH]c(=O)c(C#N)cc1-c1ccncc1 | inactive | inactive | inactive | inactive | inactive | inactive | inactive | inactive | inactive | inactive | inactive | inactive |  | inactive | inactive | inactive | inactive |  |  | 
9 | O=C(O)CCCCC1CCSS1 (stereo not drawn) | inactive | 5.44 µM (active) and inactive | inactive | inactive | inactive | inactive | inactive | inactive | inactive | inactive | inactive | inactive |  | inactive | inactive | inactive | inactive |  |  | 
10 | CCCCCCCCCCCCCCCC(=O)OC(C)C | inactive | inactive | inactive | inactive | inactive | inactive | inactive | inactive | inactive | inactive |  | inactive | inactive | inactive |  | inactive | inactive | inactive | inactive | inactive
11 | O=C(O)c1[nH]n(-c2ccc(S(=O)(=O)O)cc2)c(=O)c1N=Nc1ccc(S(=O)(=O)O)cc1 | 24.4 µM (active) and 45.4 µM (active) | inactive | inactive | inactive | inactive | inactive | inactive | inactive | inactive |  | inactive | inactive | inactive | inactive | inactive | inactive |  | inactive | inactive | inactive
12 | Nc1nc2ncc(CNc3ccc(C(=O)N[C@@H](CCC(=O)O)C(=O)O)cc3)nc2c(=O)[nH]1 | inactive | inactive | inactive | inactive | inactive | inactive | inactive | inactive | inactive | inactive |  | inactive | inactive | inactive | inactive | inactive | inactive | inactive | inactive | inactive
13 | C=CN1CCCC1=O | inactive | inactive | inactive | inactive | inactive | inactive | inactive | inactive | inactive | inactive |  | inactive |  | inactive |  | inactive | inactive | inactive | inactive | inactive
14 | CCCCCCCCCCCCOC(=O)c1cc(O)c(O)c(O)c1 | 30.5 µM (active) and 27.3 µM (active) | inactive | inactive | inactive | inactive | inactive | inactive | 45.8 µM (active) | 40.6 µM (active) | 40.6 µM (active) and 40.8 µM (active) |  | inactive | 21.6 µM (active) and 45.2 µM (active) | inactive | inactive | inactive |  | inactive | 10.9 µM (active) and inactive | inactive
15 | CC(=O)Nc1cccc(O)c1 | inactive | inactive | inactive | inactive | inactive | inactive | inactive | inactive | inactive | inactive |  | inactive | inactive |  | inactive | inactive | inactive |  |  | 
16 | CCN(CCN)c1cccc(C)c1 | inactive | inactive | inactive | inactive | inactive | inactive | inactive | inactive | inactive | inactive |  | inactive | inactive | 24.6 µM (active) |  |  | inactive | inactive | 393 nM (active) and 776 nM (active) | inactive
